# Data from PubChem BioAssay (NCI).
# Compounds without any hit were thinned out: in the full panel of roughly 83,000, 20% have a hit.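 Method: cells in 96-well plates; compound added at one concentration; 48 h incubation; percent growth measured; values under 10 scored active.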 Unmarked numbers belong to inactive results. Activity calls are given as the source filed them.
# Key:
# Assay in all cases: NCI-60 one-dose screen, 48 h (100 = growth as untreated, 0 = no growth, -100 = all killed)
# Settings in all cases: 10 µM
# [1] = system: RPMI-8226 leukemia
# [2] = system: OVCAR-8 ovarian
# [3] = system: OVCAR-5 ovarian
# [4] = system: OVCAR-4 ovarian
# [5] = system: SK-OV-3 ovarian
# [6] = system: OVCAR-3 ovarian
# [7] = system: HS 578T breast
# [8] = system: NCI/ADR-RES ovarian
# [9] = system: T-47D breast
# [10] = system: BT-549 breast
# [11] = system: MDA-MB-435 melanoma
# [12] = system: SW-620 colon
# [13] = system: MCF7 breast
# [14] = system: HCT-116 colon
# [15] = system: HCC-2998 colon
# [16] = system: KM12 colon
# [17] = system: IGROV1 ovarian
# [18] = system: SR leukemia
Compound,growth [1],growth [2],growth [3],growth [4],growth [5],growth [6],growth [7],growth [8],growth [9],growth [10],growth [11],growth [12],growth [13],growth [14],growth [15],growth [16],growth [17],growth [18]
Nc1nc(N)c(N)c(Nc2ccc(CCO)cc2)n1,95.3%,105%,111%,112%,110%,107%,100%,103%,102%,99.9%,104%,94%,105%,104%,106%,101%,,
Cc1cn(-c2cc(F)cc(NC(=O)c3ccc(C)c(Nc4nccc(-c5cccnc5)n4)c3)c2)cn1,,31.6%,45.2%,-41.7% (active),2.64% (active),-30.9% (active),38.5%,59.9%,3.22% (active),-27.3% (active),,40.5%,16.8%,6.97% (active),101%,,,
COC(=O)CC[C@@H](C)[C@H]1CC[C@H]2[C@@H]3CC[C@@H]4C[C@H](O)CC[C@]4(C)[C@H]3C[C@H](O)[C@]12C,68.4%,103%,109%,110%,111%,102%,114%,106%,89.2%,96.4%,118%,107%,84.8%,86.7%,,102%,,
O=C(c1ccccc1)N(C(=O)c1ccccc1)N1CCCC1,103%,,99.3%,,109%,110%,105%,102%,99.9%,105%,116%,100%,105%,106%,,107%,,
CSc1nc(S(C)(=O)=O)nc2[nH]c(=O)[nH]c12,123%,108%,,117%,115%,115%,111%,110%,112%,102%,,111%,109%,99.1%,,118%,,
O=C(O)Cc1ccc(O)c(O)c1,92.4%,104%,96.2%,109%,99.3%,108%,90%,111%,83.2%,88.3%,103%,103%,91%,105%,92.2%,98.6%,,
O=[N+]([O-])c1ccc(NCSc2ccc(Cl)cc2)cc1,91.8%,97%,106%,117%,109%,106%,,102%,92.8%,71.5%,109%,,95%,86.3%,,,,
C=C1CCC2(C#N)[C@H]3[C@H](CC[C@@H]2C)[C@@H](C)C[C@@H](CC(C)(C)NC(=O)CN2CCC2=O)[C@H]13 (stereo partly drawn),-11.3% (active),54.8%,63.5%,62.4%,89.7%,65.6%,74.3%,59.2%,12.5%,55.3%,57.9%,74.6%,35.2%,39%,41.1%,42.7%,28.7%,
CCOC(=O)c1cocc1C(=O)O,114%,105%,105%,100%,106%,103%,100%,107%,104%,108%,106%,103%,101%,,103%,104%,113%,
Fc1ccc(C(c2ccc(F)cc2)C(Cl)Cl)cc1,97.3%,101%,105%,105%,106%,105%,,107%,110%,95.5%,107%,,98%,96.8%,,,,
CC1OC2CC(=O)OC2C2=C1C(=O)c1c(O)c3c(c(O)c1C2=O)C1CC(O)C3(O)C(C)O1 (stereo not drawn),-6.28% (active),5.64% (active),-47.3% (active),-99.6% (active),8.13% (active),-34.1% (active),-12.3% (active),1.39% (active),-21.4% (active),-98.7% (active),-0.0926% (active),-36.4% (active),-71% (active),-91.5% (active),-28.4% (active),-34.7% (active),-36.7% (active),
Cc1ccc(C(SCC(N)C(=O)O)(c2ccc(C)cc2)c2ccc(C)cc2)cc1 (stereo not drawn),-36.6% (active),7.22% (active),38.6%,47.8%,26%,-42.6% (active),-15.3% (active),57.8%,27.2%,,-59.8% (active),20.5%,9.12% (active),-25.5% (active),1.38% (active),0.314% (active),,
COCCn1cc(-c2nc(-c3cccnc3)cs2)c2cc(F)ccc21,,102%,,95.6%,7.36% (active),94.1%,98.6%,86%,87.7%,93%,79.9%,99.4%,102%,102%,102%,69.4%,,63.5%
CN(C)c1ccc(/C=N/NC(=O)c2cccc3ccccc23)c(Cl)c1,7.96% (active),36.5%,58.1%,50.9%,16.9%,-17.4% (active),42.2%,-9.37% (active),25.4%,45.3%,-22.1% (active),24.2%,15.1%,31%,,,46.1%,
COc1ccc(-c2nn(-c3cccc(Cl)c3)cc2-c2c(C#N)c(N)n(N)c(=O)c2C#N)cc1,,73.3%,84.4%,89.3%,95%,72.4%,58.2%,90.4%,48.7%,58%,,83%,47.5%,45.7%,93.4%,62.3%,,
CN(C)c1nc(N)c2nccnc2n1,110%,110%,100%,104%,110%,105%,105%,99.2%,104%,104%,106%,99.2%,96%,104%,,101%,,
CCCCCCCCCCCC[n+]1c(C)cc(N)c2ccccc21,-28.4% (active),3.24% (active),31.7%,15.1%,-2.73% (active),18%,,53.3%,-14% (active),-29.7% (active),-6.75% (active),,-0.77% (active),-4.63% (active),,,,
Cc1ccc(C2NC(=S)N3C(c4ccc(C)cc4)NC(=S)N23)cc1 (stereo not drawn),6.55% (active),35.7%,81.6%,117%,49%,-20% (active),26.4%,19%,47.3%,,-35% (active),29.2%,10.5%,1.28% (active),47%,8.36% (active),,
O=C(N/N=C/c1cc([N+](=O)[O-])ccc1O)c1cccc2ccccc12,21.5%,22.8%,47.2%,20.2%,41%,27.2%,64.1%,10.6%,28.3%,45.2%,57.1%,47.7%,16.5%,18.4%,52.4%,56.1%,39.8%,
O=C1OC(C(Cl)(Cl)Cl)OC1C(Cl)(Cl)Cl (stereo not drawn),104%,104%,105%,113%,,109%,117%,108%,122%,109%,94.7%,125%,114%,105%,111%,101%,,
